# According to PubChem BioAssay AID1159580 (chemical genetic matrix, 2015):
# The campaign covered roughly 5,500 compounds. About 2,000 (36%) were called active. Not shown: some 18% with an inconclusive outcome. The list shows a part of the results. A number with no mark means an inactive call. Cut-off read from the data, not from the text of the source: active = normalized growth mostly below about 0.91 (no sharp cut-off); inconclusive = no clear call, values can overlap the other calls; inactive = mostly above about 0.92.
# Assay: chemical genetic growth profiling, strain panel (AID 1159580);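 note: tested at 20 µM; growth read once vehicle control cultures reached saturation at 30 °C; 1 = growth at the plate median or of vehicle wells; lower values mean less growth of the strain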
# Conditions: S. cerevisiae deletion strains, growth OD
# [1] = locus YDL101C, strain DUN1, hits give low values
# [2] = locus YHR030C, strain SLT2, hits give low values
# [3] = locus YAR019C, strain CDC15, hits give low values
# [4] = locus YBL105C, strain PKC1, hits give low values
# [5] = locus YBR135W, strain CKS1, hits give low values
# [6] = locus YBR136W, strain MEC1, hits give low values
# [7] = locus YBR160W, strain CDC28, hits give low values
# [8] = locus YDL017W, strain CDC7, hits give low values
# [9] = locus YDL028C, strain MPS1, hits give low values
# [10] = locus YDL108W, strain KIN28, hits give low values
# [11] = locus YDL132W, strain cdc53, hits give low values
# [12] = locus YDL214C, strain PRR2, hits give low values
# [13] = locus YDR052C, strain DBF4, hits give low values
# [14] = locus YDR054C, strain cdc34, hits give low values
# [15] = locus YDR226W, strain ADK1, hits give low values
# [16] = locus YDR477W, strain SNF1, hits give low values
# [17] = locus YER123W, strain YCK3, hits give low values
# [18] = locus YER133W, strain GLC7, hits give low values
# [19] = locus YFL009W, strain cdc4, hits give low values
# [20] = locus YFL029C, strain CAK1, hits give low values
# [21] = locus YFR003C, strain YPI1, hits give low values
# [22] = locus YFR019W, strain FAB1, hits give low values
# [23] = locus YFR028C, strain CDC14, hits give low values
# [24] = locus YGR040W, strain KSS1, hits give low values
# [25] = locus YGR052W, strain FMP48, hits give low values
# [26] = locus YGR092W, strain DBF2, hits give low values
# [27] = locus YHR079C, strain IRE1, hits give low values
# [28] = locus YHR082C, strain KSP1, hits give low values
# [29] = locus YHR205W, strain SCH9, hits give low values
# [30] = locus YIL147C, strain SLN1, hits give low values
# [31] = locus YJL095W, strain BCK1, hits give low values
# [32] = locus YJL128C, strain PBS2, hits give low values
# [33] = locus YJL157C, strain FAR1, hits give low values
# [34] = locus YJR016C, strain ILV3, hits give low values
# [35] = locus YJR066W, strain TOR1 (second series), hits give low values
# [36] = locus YJR066W, strain TOR1, hits give low values
# [37] = locus YKL048C, strain ELM1, hits give low values
# [38] = locus YKL067W, strain YNK1, hits give low values
# [39] = locus YKL101W, strain HSL1, hits give low values
# [40] = locus YKL193C, strain SDS22, hits give low values
# [41] = locus YKL203C, strain TOR2, hits give low values
# [42] = locus YLR113W, strain HOG1, hits give low values
# [43] = locus YLR133W, strain CKI1, hits give low values
# [44] = locus YLR403W, strain SFP1, hits give low values
# [45] = locus YML070W, strain DAK1, hits give low values
# [46] = locus YMR001C, strain CDC5, hits give low values
# [47] = locus YMR205C, strain PFK2 (second series), hits give low values
# [48] = locus YMR277W, strain FCP1, hits give low values
# [49] = locus YNL006W, strain LST8, hits give low values
# [50] = locus YNL020C, strain ARK1, hits give low values
# [51] = locus YNL161W, strain CBK1, hits give low values
# [52] = locus YNL183C, strain NPR1, hits give low values
# [53] = locus YNL207W, strain RIO2, hits give low values
# [54] = locus YNL222W, strain SSU72, hits give low values
# [55] = locus YNL307C, strain MCK1 (second series), hits give low values
# [56] = locus YOL078W, strain AVO1, hits give low values
# [57] = locus YOL136C, strain PFK27, hits give low values
# [58] = locus YOR061W, strain CKA2, hits give low values
# [59] = locus YOR119C, strain RIO1, hits give low values
# [60] = locus YOR231W, strain MKK1, hits give low values
# [61] = locus YOR329C, strain SCD5, hits give low values
# [62] = locus YPL031C, strain PHO85, hits give low values
# [63] = locus YPL153C, strain RAD53, hits give low values
# [64] = locus YPL204W, strain HRR25, hits give low values
# [65] = locus YPL209C, strain IPL1, hits give low values
# [66] = locus YPL256C, strain CLN2, hits give low values
# [67] = locus YPR025C, strain CCL1, hits give low values
# [68] = locus YPR106W, strain ISR1, hits give low values
# [69] = locus YPR111W, strain DBF20, hits give low values
# [70] = strain NNK1, hits give low values
# [71] = strain TSCII, hits give low values
structure (smiles),measurement,setting,value
COc1ccccc1N1CC(C)(C)C(=O)N(C(=O)c2c(F)cccc2Cl)C1=S,normalized growth,"locus YAL013W, strain DEP1, hits give low values",1.02
same,normalized growth,"locus YBR229C, strain ROT2, hits give low values",1.02
same,normalized growth,"locus YCL061C, strain MRC1, hits give low values",1.02
same,normalized growth,[1],1.03
same,normalized growth,"locus YDR150W, strain NUM1, hits give low values",0.933
same,normalized growth,"locus YEL061C, strain CIN8, hits give low values",0.985
same,normalized growth,"locus YGR078C, strain PAC10, hits give low values",1.02
same,normalized growth,[2],1.01
same,normalized growth,"locus YHR087W, strain rtc3, hits give low values",0.986
same,normalized growth,"locus YJL187C, strain SWE1, hits give low values",1.02
same,normalized growth,"locus YJR043C, strain POL32, hits give low values",1.03
same,normalized growth,"locus YJR075W, strain HOC1, hits give low values",1
same,normalized growth,"locus YKL190W, strain CNB1, hits give low values",1
same,normalized growth,"locus YLR039C, strain RIC1, hits give low values",0.862
same,normalized growth,"locus YLR058C, strain SHM2 (second series), hits give low values",0.995
same,normalized growth,"locus YLR085C, strain ARP6, hits give low values",0.984
same,normalized growth,"locus YLR262C, strain YPT6, hits give low values",0.86
same,normalized growth,"locus YML094W, strain GIM5, hits give low values",1
same,normalized growth,"locus YMR219W, strain ESC1, hits give low values",1.02
same,normalized growth,"locus YMR263W, strain SAP30, hits give low values",0.954
same,normalized growth,"locus YNL128W, strain TEP1, hits give low values",1.02
same,normalized growth,"locus YNL153C, strain GIM3, hits give low values",1
same,normalized growth,"locus YNL298W, strain CLA4 (second series), hits give low values",1.01
same,normalized growth,"locus YNL322C, strain KRE1, hits give low values",1.01
same,normalized growth,"locus YNR030W, strain Alg12, hits give low values",1
same,normalized growth,"locus YPL055C, strain LGE1, hits give low values",0.899
same,normalized growth,"locus YPL241C, strain CIN2, hits give low values",1.01
same,normalized growth,"locus YPR135W, strain CTF4, hits give low values",0.985
O=C(Nc1ccc(F)cc1F)c1cc(Cl)ccc1O,normalized growth,[3],0.935
same,normalized growth,[4],0.933
same,normalized growth,[5],0.943
same,normalized growth,[6],0.94
same,normalized growth,[7],0.945
same,normalized growth,[8],0.935
same,normalized growth,[9],0.937
same,normalized growth,[1],0.979
same,normalized growth,[10],0.936
same,normalized growth,[11],0.97
same,normalized growth,[12],0.876
same,normalized growth,[13],0.926
same,normalized growth,[14],0.928
same,normalized growth,[15],0.931
same,normalized growth,[16],0.947
same,normalized growth,[17],0.864
same,normalized growth,[18],0.9
same,normalized growth,[19],0.923
same,normalized growth,[20],0.941
same,normalized growth,[21],0.929
same,normalized growth,[22],0.933
same,normalized growth,[23],0.925
same,normalized growth,[24],0.952
same,normalized growth,[25],1
same,normalized growth,[26],0.683
same,normalized growth,[2],0.927
same,normalized growth,[27],0.845
same,normalized growth,[28],0.989
same,normalized growth,[29],0.694
same,normalized growth,[30],0.938
same,normalized growth,[31],0.877
same,normalized growth,[32],0.918
same,normalized growth,[33],0.827
same,normalized growth,[34],0.939
same,normalized growth,[35],0.952
same,normalized growth,[36],1.03
same,normalized growth,[37],0.935
same,normalized growth,[38],0.884
same,normalized growth,[39],0.961
same,normalized growth,[40],0.941
same,normalized growth,[41],1.03
same,normalized growth,[42],0.98
same,normalized growth,[43],0.889
same,normalized growth,[44],0.708
same,normalized growth,[45],0.936
same,normalized growth,[46],0.94
same,normalized growth,[47],0.901
same,normalized growth,[48],0.952
same,normalized growth,[49],0.938
same,normalized growth,[50],0.84
same,normalized growth,[51],0.934
same,normalized growth,[52],1.02
same,normalized growth,[53],0.944
same,normalized growth,[54],0.939
same,normalized growth,[55],0.857
same,normalized growth,[56],0.939
same,normalized growth,[57],0.909
same,normalized growth,[58],0.89
same,normalized growth,[59],1.01
same,normalized growth,[60],0.996
same,normalized growth,[61],0.939
same,normalized growth,[62],0.928
same,normalized growth,[63],0.922
same,normalized growth,[64],0.915
same,normalized growth,[65],0.937
same,normalized growth,[66],0.927
same,normalized growth,[67],0.945
same,normalized growth,[68],0.94
same,normalized growth,[69],0.947
same,normalized growth,[70],0.965
same,normalized growth,[71],0.934
O=C(Nc1cc(Cl)cc(Cl)c1)c1cc(Cl)ccc1O,normalized growth,[3],0.93
same,normalized growth,[4],0.94
same,normalized growth,[5],0.922
same,normalized growth,[6],0.943
same,normalized growth,[7],0.934
same,normalized growth,[8],0.936
same,normalized growth,[9],0.94
same,normalized growth,[1],0.981
same,normalized growth,[10],0.924
same,normalized growth,[11],0.917
same,normalized growth,[12],0.785
same,normalized growth,[13],0.91 (active)
same,normalized growth,[14],0.921
same,normalized growth,[15],0.973
same,normalized growth,[16],0.838
same,normalized growth,[17],0.75
same,normalized growth,[18],0.74
same,normalized growth,[19],0.924
same,normalized growth,[20],0.923
same,normalized growth,[21],0.935
same,normalized growth,[22],0.83
same,normalized growth,[23],0.928
same,normalized growth,[24],0.836
same,normalized growth,[25],0.785
same,normalized growth,[26],0.321 (active)
same,normalized growth,[2],0.799 (active)
same,normalized growth,[27],0.584
same,normalized growth,[28],0.853
same,normalized growth,[29],0.504 (active)
same,normalized growth,[30],0.94
same,normalized growth,[31],0.751
same,normalized growth,[32],0.917
same,normalized growth,[33],0.648 (active)
same,normalized growth,[34],0.924
same,normalized growth,[35],0.668
same,normalized growth,[36],0.705
same,normalized growth,[37],0.802 (active)
same,normalized growth,[38],0.759
same,normalized growth,[39],0.827
same,normalized growth,[40],0.93
same,normalized growth,[41],0.818
same,normalized growth,[42],0.844 (active)
same,normalized growth,[43],0.779
same,normalized growth,[44],0.642 (active)
same,normalized growth,[45],0.805
same,normalized growth,[46],0.93
same,normalized growth,[47],0.784
same,normalized growth,[48],0.927
same,normalized growth,[49],0.923
same,normalized growth,[50],0.68 (active)
same,normalized growth,[51],0.936
same,normalized growth,[52],0.899
same,normalized growth,[53],0.939
same,normalized growth,[54],0.924
same,normalized growth,[55],0.615 (active)
same,normalized growth,[56],0.925
same,normalized growth,[57],0.797
same,normalized growth,[58],0.693
same,normalized growth,[59],0.858
same,normalized growth,[60],0.843
same,normalized growth,[61],0.939
same,normalized growth,[62],0.823
same,normalized growth,[63],0.801
same,normalized growth,[64],0.722
same,normalized growth,[65],0.925
same,normalized growth,[66],0.836 (active)
same,normalized growth,[67],0.936
same,normalized growth,[68],0.956
same,normalized growth,[69],0.95
same,normalized growth,[70],0.965
same,normalized growth,[71],0.938
